Compounds without any hit were thinned out: in the full panel of roughly 83,000, 20% have a hit.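 Note: values are percent growth. 100 is the growth of untreated cells, values between 100 and 0 indicate rising inhibition; between -100 and 0 indicates cell death.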 Values without a mark were called inactive. Active and inactive are the calls of the source. Rule for the calls: active = growth percent below 10; inactive = the rest.
Tests used:
Assay in all cases: NCI-60 one-dose screen, 48 h (100 = growth as untreated, 0 = no growth, -100 = all killed)
[1] = system: RPMI-8226 leukemia; conditions: 10 µM unless noted
[2] = system: OVCAR-8 ovarian; conditions: 10 µM unless noted
[3] = system: OVCAR-5 ovarian; conditions: 10 µM unless noted
[4] = system: OVCAR-4 ovarian; conditions: 10 µM unless noted
[5] = system: IGROV1 ovarian; conditions: 10 µM unless noted
[6] = system: OVCAR-3 ovarian; conditions: 10 µM unless noted
[7] = system: HS 578T breast; conditions: 10 µM unless noted
[8] = system: NCI/ADR-RES ovarian; conditions: 10 µM unless noted
[9] = system: T-47D breast; conditions: 10 µM unless noted
[10] = system: MDA-MB-435 melanoma; conditions: 10 µM unless noted
[11] = system: SW-620 colon; conditions: 10 µM unless noted
[12] = system: MCF7 breast; conditions: 10 µM
[13] = system: HCT-116 colon; conditions: 10 µM unless noted
[14] = system: HCC-2998 colon; conditions: 10 µM unless noted
[15] = system: KM12 colon; conditions: 10 µM unless noted
[16] = system: SR leukemia; conditions: 10 µM unless noted
[17] = system: SK-OV-3 ovarian; conditions: 10 µM unless noted
[18] = system: BT-549 breast; conditions: 10 µM unless noted

Structure (SMILES)	growth [1]	growth [2]	growth [3]	growth [4]	growth [5]	growth [6]	growth [7]	growth [8]	growth [9]	growth [10]	growth [11]	growth [12]	growth [13]	growth [14]	growth [15]	growth [16] [%]	growth [17]	growth [18]
CN(C)CCOc1ccc2c(c1)C(=O)/C(=C\c1ncc([N+](=O)[O-])n1C)C2	9.88% (active)	1.01% (active)	-21.1% (active)	-49.1% (active)	-47.7% (active)	-59% (active)	21.1%	-1.71% (active)	25.4%	-73.6% (active)	-31.6% (active)	-30.7% (active)	-5.59% (active)	-86.1% (active)	-68% (active)			
O=C1c2ccccc2C(=O)N1c1ccccc1			107%	105%	105%	108%	119%	105%	95.7%	98.7%		96.6%	105%	102%	107%	85.7	99.1%	107%
O=[N+]([O-])c1ccc(N=Nc2ccc(O)cc2O)cc1			107%	48.4%	76.5%		51.8%	52.6%	27.4%	10.1%		26%	17.5%	31.6%	64.3%	16.6	87%	64.5%
c1ccc2c(c1)Nc1cc3ccccc3cc1N2			69.7%	32.6%	50.6%	-3.74% (active)	53.4%	30.5%	24.9%		18.8%	2.88% (active)	26.4%	36.8%	44.2%	29.2	63.6%	33%
CCCCCCCCCCCCCCCCN(CC)CC	-60.1% (active)	-38.3% (active)	-57.3% (active)	-6.38% (active)	-90.5% (active)	-58.6% (active)	-25.1% (active)	-71.1% (active)	2.05% (active)			-68.6% (active)	-52.5% (active)	-97.1% (active)	-57% (active)		-46.1% (active)	-36.8% (active)
Cc1cc2nc(CS)[nH]c2cc1C		96.5%	96.8%	85.5%	74.5%		103%	95.7%	74.3%	90.9%		82.9%	58.1%	102%	88%	45.9	87.1%	
CC1(C)CC([P+](c2ccccc2)(c2ccccc2)c2ccccc2)=NN1	16.2%	32.3%	67.7%	17.9%	-22.8% (active)	23.7%	72.1%	105%	6.55% (active)	28.2%	47.6%	5.67% (active)	16.6%	18.1%	21.7%		33.2%	
N#CSCC(=O)c1ccc(Cl)cc1			22.5%	63.5%		-25.3% (active)	70.5%	-16.4% (active)	71.4%	15.8%	22.7%	10.7%	-16.3% (active)	-19.5% (active)	14.7%	69.9	66.7%	43.7%

From PubChem BioAssay (NCI)
